This is a sample that favours compounds with a hit; in the whole collection about 4.9% have one here.
MPTP block – blocks calcium-induced mitochondrial swelling; isolated mouse mitochondria, Ca2+ swelling absorbance, 30 min; 360,000 compounds, 1.4% hits; inhibition, % at 10 µM; AID 602449;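 active means inhibition of 50% or more, scaled per plate between neutral and stimulator controls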
Platelet DG rel – modulates dense granule release in human platelets. AID 1663. human platelet-rich plasma, SFLLRN dense granule ATP release, luminescence. 300,000 compounds, 0.22% hits. inhibition, %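 (compounds screened at 7.5 µM in platelet-rich plasma)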;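 active means mean replicate score, as percent of positive control, at or above 50; inconclusive means mean below 50 but at least one replicate at or above 50; inactive means mean and every replicate below 50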
HSF1 inhib – HSF1 inhibition | activity change, negative = inhibition, % at 7.5 µM (by protocol) | NIH3T3-HGL HSE-luciferase, MG132-induced, luminescence 8 h; hits give low values | AID 2098 | 300,000 compounds, 0.77% hits;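 active means more than half of replicate wells show activity change below -50%, luminescence cut by over half; inconclusive means some wells, but at most half, below -50%; inactive means no replicate well below -50%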;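 further: luciferase reports HSF-1 transcriptional activity via heat shock element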
dFosB activator – mouse delta FosB homodimer activation | 340,000 compounds, 0.99% hits | AID 493131 | P13346 | purified delta FosB, TAMRA-CDK5 oligo fluorescence polarization; percent of positive-control signal above neutral wells | activation, % at 25 µM;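 active means mean activation above about 17%, with every replicate also reaching it, limit read from the data, passing the limit was not always enough; inconclusive means only one of the two conditions met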
Target sequence (P13346 whole entry, looked up): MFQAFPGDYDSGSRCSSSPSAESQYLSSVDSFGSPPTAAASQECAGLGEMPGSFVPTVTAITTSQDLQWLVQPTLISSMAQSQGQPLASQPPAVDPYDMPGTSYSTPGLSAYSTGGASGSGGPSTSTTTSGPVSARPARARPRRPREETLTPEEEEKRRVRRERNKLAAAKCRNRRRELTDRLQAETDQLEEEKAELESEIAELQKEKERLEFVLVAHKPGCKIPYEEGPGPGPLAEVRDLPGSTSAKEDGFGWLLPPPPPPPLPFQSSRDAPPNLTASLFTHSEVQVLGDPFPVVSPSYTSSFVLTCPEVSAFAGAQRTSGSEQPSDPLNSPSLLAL
HSP90 inh – HSP90 refolding inhibition in rabbit reticulocyte lysate. luciferase refolding luminescence, 3 h. inhibition, % at 5.6 µM. 290,000 compounds, 0.91% hits;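 active means inhibition above the screen-wide mean plus 3 SD, computed separately per campaign, cut at about 16% in these data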;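 further: inhibitors lower the luminescence because luciferase stays unfolded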
HSF1 activator – increases HSF-1 driven luciferase reporter signal. NIH3T3-HGL HSF-1 luciferase reporter, MG132, 8 h; 100% = twice DMSO control signal. activation, % at 9 µM. 300,000 compounds, 1.7% hits. AID 504408;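 active means mean replicate activation of at least 50% with a set share of replicates each reaching 50%; inconclusive means only one of those two conditions met; inactive means mean below 50% and too few replicates reaching it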
Rh123 counter – membrane potential counter-screen of mitochondrial pore inhibitors. shares compounds with MPTP block. isolated mitochondria, Rhodamine 123 fluorescence. 5,000 compounds, 78% hits. inhibition, % at 10 µM; in the data active means inhibition above about 22%
MPTP swell DR – MPTP inhibition, dose response swelling confirmation. IC50, µM. isolated mitochondria swelling, absorbance. shares compounds with MPTP block. 780 compounds, 58% hits. AID 651561; in the data active means IC50 below about 20 µM
MPTP cs DR – active in counter-screen for permeability transition pore inhibitors | shares compounds with MPTP block | isolated mitochondria counterscreen, fluorescence read-out | IC50, µM | AID 651564 | 780 compounds, 49% hits; in the data active means IC50 below about 80 µM
A number is an active result; – = inactive; ? = inconclusive; · = no result given.

SMILES | MPTP block | Platelet DG rel | HSF1 inhib | dFosB activator | HSP90 inh | HSF1 activator | Rh123 counter | others
Cc1cc(S(=O)(=O)N2CCCOC2CNC(=O)C(=O)NCc2cccs2)ccc1F (stereo unspecified) | – | – | – | – | – | – | ·
Cc1ccc([N+](=O)[O-])cc1N=Nc1c(-c2ccc([N+](=O)[O-])cc2)[nH]n(C(N)=S)c1=O | 99 | – | – | – | – | 56 | 69
Nc1ccccc1N=Cc1ccc(-c2cccc(Cl)c2)o1 | 67 | – | – | – | – | 55 | 66
CCC(=O)Nc1cc2nn(-c3ccc(OC)cc3)nc2cc1C | – | – | – | – | – | – | ·
COc1ccc(C(C)=NNc2ccc([N+](=O)[O-])cc2S(=O)(=O)Nc2ccccc2C(=O)O)c(OC)c1 | 86 | · | · | – | · | · | 38
Nc1cc(S(=O)(=O)Nc2cc(Cl)ccc2Cl)ccc1N1CCOCC1 | 61 | – | – | – | – | – | – | MPTP swell DR=–;MPTP cs DR=55
Cc1ccc(S(=O)(=O)c2nc(Nc3ccccc3)sc2Cl)cc1 | 85 | – | – | – | – | – | 85
O=C(CNC(=O)c1cccc(Br)c1)N/N=C/c1cc(Br)cc(Br)c1O | 66 | – | – | – | – | – | –
Cc1ccc(C2(CCNC(C)c3cccs3)CCOC(C(C)C)C2)cc1 (stereo unspecified) | 91 | – | – | – | – | – | – | MPTP swell DR=12;MPTP cs DR=59
O=C(N/N=C/C(Cl)=C\c1ccccc1)c1ccco1 | – | – | – | – | – | – | ·
O=S(=O)(c1cccc(Cn2nnc(-c3ccccc3)n2)c1)N1CCOCC1 | – | · | · | – | · | · | ·
COc1cc2c(cc1OC)C(O)C(O)(CO)C(C(=O)O)C2c1cc(OC)c(OC)c(OC)c1 (stereo unspecified) | – | · | · | – | · | · | ·
N#C/C(=N\Nc1ccc(Cl)cc1)C(N)=S | 70 | – | – | – | – | – | 92
CC(NC(=O)c1csc2ccccc12)C1CCCO1 (stereo unspecified) | – | – | – | – | – | – | ·
COc1ccc([C@@H]2[C@@H]3C(=O)N(C(C)(C)C)C(=O)[C@@H]3[C@]3(C)C(=O)N(c4cccc(Br)c4)C(=O)N23)cc1 | – | – | – | – | – | – | ·
Cc1nonc1CN(C)C(=O)c1cc(COc2ccc(F)cc2Cl)on1 | – | – | – | – | – | – | ·
Cn1nc(C(F)(F)F)c(-c2ccc(F)cc2)c1NC(=O)c1ccco1 | – | – | – | – | – | – | ·
Cc1nc(CN2CCCCC2)cc(=O)[nH]1 | – | – | – | – | – | – | ·
CCCN(C(=O)c1cn(C)c(=O)c2ccccc12)c1ccccc1C | – | – | – | – | – | – | ·
O=S(=O)(Nc1nc(-c2sccc2Cl)cs1)c1cc(Cl)ccc1Cl | 78 | – | – | – | – | – | 51
O=C1NC(c2cc(Cl)cc([N+](=O)[O-])c2O)Nc2ccccc21 (stereo unspecified) | 88 | – | – | – | – | – | – | MPTP swell DR=–;MPTP cs DR=11
Cn1c(=O)c2ncn(CC(=O)N/N=C/c3ccco3)c2n(C)c1=O | – | – | – | – | – | – | ·
COc1ccc(Nc2nc(S(=O)(=O)c3ccc(C)cc3)c(Cl)s2)cc1 | 59 | – | – | – | – | – | 76
COc1cc(C(O)c2nc(-c3cccc(C#N)c3)cs2)ccc1F (stereo unspecified) | – | · | · | · | · | · | ·
CC(=O)c1cccc(NC(=O)Nc2cnn(Cc3ccc(Cl)cc3Cl)c2)c1 | 73 | – | – | – | – | – | 71
SMILES | MPTP block | Platelet DG rel | HSF1 inhib | dFosB activator | HSP90 inh | HSF1 activator | Rh123 counter | others
O=C(CN(c1cccc(C(F)(F)F)c1)S(=O)(=O)c1ccc(Cl)c([N+](=O)[O-])c1)NCc1ccc(F)cc1 | 74 | – | – | – | – | – | 67
COc1ccccc1N(C)S(=O)(=O)c1ccc(C(=O)OCC(=O)NCc2ccco2)cc1 | 51 | – | – | – | – | – | – | MPTP swell DR=–;MPTP cs DR=–
OCCN1CCN(c2ncnc3c2ncn3[C@H]2CN(Cc3cccs3)C[C@@H](CO)O2)CC1 | 57 | · | · | · | · | · | – | MPTP swell DR=–;MPTP cs DR=–
CCN1/C(=C/c2ccc3cc(C)ccc3[n+]2CC)Sc2cc(C)c(C)cc21 | 106 | · | · | – | – | · | 93
CCOC(=O)[C@H]1[C@H]2COc3ccc(Br)cc3[C@@H]2N2C(=O)CN(Cc3ccc(F)cc3)C(=O)[C@@]12C | – | · | · | – | · | · | ·
Fc1ccc(Nc2c3c(nc4ccccc24)CCC3)cc1 | 70 | – | – | – | – | – | 84
Cc1ccc(OCCNC(=O)C(C)SCC(=O)Nc2ccc(F)cc2)cc1 (stereo unspecified) | – | · | · | – | · | · | ·
O=C(O)CCc1ccc(S(=O)(=O)Nc2cc(C(F)(F)F)ccc2N2CCCC2)cc1 | – | · | · | – | · | · | ·
CCOC(=O)[C@]12CCCC=C1N(Cc1ccccc1)C(=O)[C@H](CC(=O)NCc1ccc(C)o1)C2 | – | · | · | · | · | · | ·
O=C(O)c1ccc(S(=O)(=O)N2CCC(n3nnc4cc(C(F)(F)F)ccc43)CC2)cc1 | – | – | – | – | – | – | ·
CCOC(=O)c1c(C)[nH]c(C(=O)N/N=C/c2cc([N+](=O)[O-])ccc2O)c1C | 56 | – | -59 | – | – | – | –
CCCCOc1ncnc2c1[nH]c1ccc(C)cc12 | 83 | – | – | · | – | – | 56
Cc1ccccc1-c1cc(C(=O)NCc2cccc(Br)c2)nn1CC1CC(c2cccc([N+](=O)[O-])c2)=NO1 (stereo unspecified) | – | · | · | – | · | · | ·
O=C(N/N=C\c1c(O)ccc2ccccc12)c1ccc(S(=O)(=O)N2CCCCC2)cc1 | 95.1 | – | – | – | – | – | 70.2
CCc1cccc(NC(=O)Cn2cc(C=O)c3ccccc32)c1 | 73 | – | – | – | – | – | 50
Cc1ccc(S(=O)(=O)N2C[C@H]3N(C(=O)OC(C)C)N(C(=O)OC(C)C)C[C@H](OC(=O)Nc4cccs4)[C@@]3(O)C2)cc1 | – | · | · | · | · | · | ·
On1onc2c3cc(-c4ccccc4)nc3ccc21 | 101 | · | · | – | – | · | 65
CCOc1cc(/C=N/Nc2ccccc2Cl)ccc1OCC(=O)O | – | · | · | – | – | · | ·
CCCCn1nc(C(=O)NCC2COc3ccccc3O2)c2ccccc2c1=O (stereo unspecified) | – | · | · | – | · | · | ·
Oc1ccccc1/C=N/NC(=S)NC1CC2CCC1C2 (stereo unspecified) | 54 | – | – | – | – | – | 67
O=C(c1cc(-c2cccc(O)c2)on1)N1CCCC1 | – | – | – | – | – | – | ·
CCc1ccc(OCC(=O)Nc2ccncc2)cc1 | 63.0 | – | – | – | – | – | 58.2
Cc1cc(C)c(C)c(C(=O)CSc2nnc(-c3ccc4[nH]c(C)c(C)c4c3)o2)c1C | – | – | – | – | – | – | ·
Cc1ccccc1-c1nsc(SCC(=O)Nc2ccc3c(c2)OCO3)n1 | 84 | – | – | – | – | – | 66

Compound activity (PubChem BioAssay)
